Assay [1] addresses T1, Serine/threonine-protein kinase TBK1 (Homo sapiens) (UniProt Q9UHD2).
T1 sequence (whole entry): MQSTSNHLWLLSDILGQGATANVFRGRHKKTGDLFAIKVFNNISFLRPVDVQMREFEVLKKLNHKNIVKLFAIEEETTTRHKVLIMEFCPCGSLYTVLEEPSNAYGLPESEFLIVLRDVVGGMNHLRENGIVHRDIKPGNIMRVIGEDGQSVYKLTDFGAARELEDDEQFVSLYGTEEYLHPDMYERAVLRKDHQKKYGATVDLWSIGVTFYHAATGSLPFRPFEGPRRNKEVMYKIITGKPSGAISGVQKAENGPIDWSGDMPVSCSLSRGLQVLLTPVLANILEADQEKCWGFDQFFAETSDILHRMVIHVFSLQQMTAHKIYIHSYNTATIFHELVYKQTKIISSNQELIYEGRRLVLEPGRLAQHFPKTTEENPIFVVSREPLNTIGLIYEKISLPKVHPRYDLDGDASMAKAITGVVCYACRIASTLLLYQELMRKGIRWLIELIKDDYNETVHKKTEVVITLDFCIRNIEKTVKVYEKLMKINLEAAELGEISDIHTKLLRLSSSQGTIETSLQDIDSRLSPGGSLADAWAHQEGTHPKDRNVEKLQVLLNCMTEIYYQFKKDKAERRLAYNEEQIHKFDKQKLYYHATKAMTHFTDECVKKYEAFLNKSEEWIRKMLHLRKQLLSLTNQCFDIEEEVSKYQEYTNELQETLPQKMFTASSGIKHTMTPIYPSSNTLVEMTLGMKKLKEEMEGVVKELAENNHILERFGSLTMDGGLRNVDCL
The note with it: at 10 µM.

Assay [2] concerns the target T2, TGF-beta receptor type-1 (Homo sapiens) (UniProt P36897).
T2 sequence (whole entry): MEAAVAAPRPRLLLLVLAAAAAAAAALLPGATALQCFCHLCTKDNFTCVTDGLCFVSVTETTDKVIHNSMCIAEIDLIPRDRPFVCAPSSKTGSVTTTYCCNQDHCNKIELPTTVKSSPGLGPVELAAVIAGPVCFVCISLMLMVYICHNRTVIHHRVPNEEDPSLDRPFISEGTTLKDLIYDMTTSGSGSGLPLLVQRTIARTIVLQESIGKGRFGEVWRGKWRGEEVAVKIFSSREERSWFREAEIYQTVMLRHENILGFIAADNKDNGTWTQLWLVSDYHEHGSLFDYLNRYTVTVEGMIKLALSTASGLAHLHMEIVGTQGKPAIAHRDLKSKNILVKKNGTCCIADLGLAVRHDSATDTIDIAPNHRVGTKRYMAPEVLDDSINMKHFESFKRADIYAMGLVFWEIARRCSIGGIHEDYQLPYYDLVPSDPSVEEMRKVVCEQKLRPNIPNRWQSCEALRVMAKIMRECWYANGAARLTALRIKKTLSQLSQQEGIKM
The note with it: at 1 µM.

The target in assay [3] is T2, TGF-beta receptor type-1 (Homo sapiens). The settings on record: at 10 µM.
Assay [4] deals with Insulin-like growth factor 1 receptor (Homo sapiens) (UniProt P08069). The settings on record: at 1 µM.
Chain of Insulin-like growth factor 1 receptor (Homo sapiens) (P08069 31-736 limits assumed): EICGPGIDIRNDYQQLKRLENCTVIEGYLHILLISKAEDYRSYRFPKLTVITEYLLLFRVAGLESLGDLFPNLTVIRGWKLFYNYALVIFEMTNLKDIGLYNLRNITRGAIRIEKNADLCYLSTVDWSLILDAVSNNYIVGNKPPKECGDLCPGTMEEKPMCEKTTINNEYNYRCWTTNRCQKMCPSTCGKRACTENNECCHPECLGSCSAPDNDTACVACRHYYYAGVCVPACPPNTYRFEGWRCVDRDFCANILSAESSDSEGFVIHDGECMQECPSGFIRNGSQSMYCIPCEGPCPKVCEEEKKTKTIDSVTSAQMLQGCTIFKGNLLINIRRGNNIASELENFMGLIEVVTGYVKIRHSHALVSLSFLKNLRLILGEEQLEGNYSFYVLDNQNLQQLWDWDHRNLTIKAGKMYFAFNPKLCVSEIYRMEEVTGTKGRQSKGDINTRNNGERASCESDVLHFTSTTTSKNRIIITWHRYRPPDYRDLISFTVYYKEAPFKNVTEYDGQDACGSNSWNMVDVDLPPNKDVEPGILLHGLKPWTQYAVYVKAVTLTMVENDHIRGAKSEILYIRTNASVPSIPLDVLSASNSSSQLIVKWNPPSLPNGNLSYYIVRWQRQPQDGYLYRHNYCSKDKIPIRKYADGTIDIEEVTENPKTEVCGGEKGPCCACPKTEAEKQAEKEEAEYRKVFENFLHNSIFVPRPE
Chain of Insulin-like growth factor 1 receptor (Homo sapiens) (P08069 741-1367 limits assumed): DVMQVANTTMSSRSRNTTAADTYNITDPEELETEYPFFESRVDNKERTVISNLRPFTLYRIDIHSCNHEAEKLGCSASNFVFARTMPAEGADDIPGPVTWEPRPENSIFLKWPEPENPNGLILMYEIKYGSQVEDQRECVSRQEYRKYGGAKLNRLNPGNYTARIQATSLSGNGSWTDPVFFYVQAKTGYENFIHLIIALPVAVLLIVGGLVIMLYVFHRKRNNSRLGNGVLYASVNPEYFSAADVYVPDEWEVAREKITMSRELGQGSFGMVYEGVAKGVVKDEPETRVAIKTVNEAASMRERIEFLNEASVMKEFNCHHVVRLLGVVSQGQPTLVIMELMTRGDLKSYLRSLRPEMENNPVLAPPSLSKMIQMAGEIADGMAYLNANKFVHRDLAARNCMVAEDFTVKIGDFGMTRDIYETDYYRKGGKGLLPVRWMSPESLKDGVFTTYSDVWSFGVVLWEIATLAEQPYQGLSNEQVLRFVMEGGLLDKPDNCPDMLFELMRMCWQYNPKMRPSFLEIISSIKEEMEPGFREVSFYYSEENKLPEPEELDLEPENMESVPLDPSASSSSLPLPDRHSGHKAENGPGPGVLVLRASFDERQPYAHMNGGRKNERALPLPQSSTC
Assay [5] has the same target. The settings on record: at 10 µM.
Assay [6] deals with T3, Inhibitor of nuclear factor kappa-B kinase subunit alpha (Homo sapiens) (UniProt O15111).
T3 sequence (whole entry): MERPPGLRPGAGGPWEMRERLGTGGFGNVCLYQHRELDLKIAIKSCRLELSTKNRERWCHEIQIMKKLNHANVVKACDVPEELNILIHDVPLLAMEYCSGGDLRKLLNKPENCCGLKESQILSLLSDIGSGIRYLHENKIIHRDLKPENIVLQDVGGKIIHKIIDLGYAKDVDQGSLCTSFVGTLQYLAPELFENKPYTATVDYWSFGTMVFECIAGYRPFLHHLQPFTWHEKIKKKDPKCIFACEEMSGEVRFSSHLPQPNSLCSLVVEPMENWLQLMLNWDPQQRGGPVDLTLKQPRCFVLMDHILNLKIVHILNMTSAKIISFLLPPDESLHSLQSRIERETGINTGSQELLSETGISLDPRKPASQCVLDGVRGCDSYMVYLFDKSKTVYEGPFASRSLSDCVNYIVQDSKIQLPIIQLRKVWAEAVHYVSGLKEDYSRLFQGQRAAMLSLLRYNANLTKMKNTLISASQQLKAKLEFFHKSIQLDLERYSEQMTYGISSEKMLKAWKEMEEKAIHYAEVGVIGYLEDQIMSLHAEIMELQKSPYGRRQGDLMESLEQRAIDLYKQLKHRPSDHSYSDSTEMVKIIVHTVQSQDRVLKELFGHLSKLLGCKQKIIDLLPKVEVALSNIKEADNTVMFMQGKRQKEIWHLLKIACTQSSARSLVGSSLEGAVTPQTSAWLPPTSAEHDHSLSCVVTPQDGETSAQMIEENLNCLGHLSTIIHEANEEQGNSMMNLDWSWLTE
The settings on record: at 1 µM.

Assay [7] concerns the target T3, Inhibitor of nuclear factor kappa-B kinase subunit alpha (Homo sapiens). The note with it: at 10 µM.
Assay [8] addresses T4, Inhibitor of nuclear factor kappa-B kinase subunit beta (Homo sapiens) (UniProt O14920).
T4 sequence (whole entry): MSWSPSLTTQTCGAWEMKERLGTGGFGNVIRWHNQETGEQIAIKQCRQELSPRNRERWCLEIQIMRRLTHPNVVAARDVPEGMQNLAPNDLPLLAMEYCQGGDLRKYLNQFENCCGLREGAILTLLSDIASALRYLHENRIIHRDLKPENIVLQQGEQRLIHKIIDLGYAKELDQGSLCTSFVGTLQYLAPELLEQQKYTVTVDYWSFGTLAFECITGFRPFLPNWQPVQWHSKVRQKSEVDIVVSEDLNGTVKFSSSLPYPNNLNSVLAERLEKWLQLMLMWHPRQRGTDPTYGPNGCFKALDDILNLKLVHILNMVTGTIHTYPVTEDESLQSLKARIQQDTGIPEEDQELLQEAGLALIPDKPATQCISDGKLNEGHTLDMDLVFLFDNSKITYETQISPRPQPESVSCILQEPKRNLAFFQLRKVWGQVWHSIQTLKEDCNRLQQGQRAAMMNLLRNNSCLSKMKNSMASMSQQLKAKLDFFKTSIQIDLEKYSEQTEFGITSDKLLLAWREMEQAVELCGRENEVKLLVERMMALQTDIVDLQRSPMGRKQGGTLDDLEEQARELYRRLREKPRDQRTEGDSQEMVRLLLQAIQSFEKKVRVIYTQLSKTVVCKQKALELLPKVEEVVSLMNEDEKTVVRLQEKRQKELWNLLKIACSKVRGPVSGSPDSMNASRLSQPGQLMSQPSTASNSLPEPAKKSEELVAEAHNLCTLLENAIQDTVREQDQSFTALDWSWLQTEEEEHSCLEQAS
The note with it: at 1 µM.

Assay [9] has as its target T4, Inhibitor of nuclear factor kappa-B kinase subunit beta (Homo sapiens). The note with it: at 10 µM.
Assay [10] deals with Insulin receptor (Homo sapiens) (UniProt P06213). The settings on record: at 1 µM.
Chain of Insulin receptor (Homo sapiens) (P06213 28-758 limits assumed): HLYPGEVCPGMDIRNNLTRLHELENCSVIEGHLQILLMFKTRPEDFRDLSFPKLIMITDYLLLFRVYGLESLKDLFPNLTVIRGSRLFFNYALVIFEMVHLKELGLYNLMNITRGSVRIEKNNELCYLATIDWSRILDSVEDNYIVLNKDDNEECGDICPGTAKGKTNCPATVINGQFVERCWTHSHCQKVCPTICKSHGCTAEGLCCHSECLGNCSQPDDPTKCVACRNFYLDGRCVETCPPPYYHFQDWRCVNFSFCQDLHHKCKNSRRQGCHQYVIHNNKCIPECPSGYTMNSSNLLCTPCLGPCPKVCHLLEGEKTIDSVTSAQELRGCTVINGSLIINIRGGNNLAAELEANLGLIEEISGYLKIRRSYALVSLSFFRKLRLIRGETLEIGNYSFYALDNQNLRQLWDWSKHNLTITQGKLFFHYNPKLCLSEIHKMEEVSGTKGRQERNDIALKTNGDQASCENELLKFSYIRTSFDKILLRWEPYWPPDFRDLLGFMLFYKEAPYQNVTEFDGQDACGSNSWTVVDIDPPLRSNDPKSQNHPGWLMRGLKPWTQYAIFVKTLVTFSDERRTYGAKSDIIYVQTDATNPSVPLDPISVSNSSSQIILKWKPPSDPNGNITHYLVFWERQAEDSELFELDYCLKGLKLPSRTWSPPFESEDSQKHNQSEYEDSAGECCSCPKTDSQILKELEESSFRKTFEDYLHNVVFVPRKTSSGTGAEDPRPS
Chain of Insulin receptor (Homo sapiens) (P06213 763-1382 limits assumed): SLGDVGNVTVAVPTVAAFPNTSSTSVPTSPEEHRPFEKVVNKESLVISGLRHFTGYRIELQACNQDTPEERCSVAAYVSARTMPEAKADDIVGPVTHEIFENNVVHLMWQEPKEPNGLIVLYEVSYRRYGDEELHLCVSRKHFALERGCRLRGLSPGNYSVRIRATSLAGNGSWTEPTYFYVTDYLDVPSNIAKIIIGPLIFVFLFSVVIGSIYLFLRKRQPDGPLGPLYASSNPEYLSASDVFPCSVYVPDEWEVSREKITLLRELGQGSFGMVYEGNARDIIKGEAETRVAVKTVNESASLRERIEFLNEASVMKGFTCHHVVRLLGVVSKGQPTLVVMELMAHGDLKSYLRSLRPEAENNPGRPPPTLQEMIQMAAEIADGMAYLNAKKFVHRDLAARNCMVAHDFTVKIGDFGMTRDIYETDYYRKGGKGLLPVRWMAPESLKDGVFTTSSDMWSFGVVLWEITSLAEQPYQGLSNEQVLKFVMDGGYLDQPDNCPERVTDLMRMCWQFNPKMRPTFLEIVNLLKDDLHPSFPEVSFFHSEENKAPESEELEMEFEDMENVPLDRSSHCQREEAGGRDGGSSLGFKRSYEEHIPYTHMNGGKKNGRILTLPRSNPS

Molecules are shown by their SMILES.

For `CC(=O)O/N=C1\C(=C2\C(=O)Nc3cc(Br)ccc32)Nc2ccccc21`, the residual activity – broadly, the signal under treatment as a percentage of the control signal – in [1] came to 14%; in assay [2], 91%; in assay [3], 74%; in [4] it was 102%; in assay [5] it was 100%; in assay [6], 111%. For the same compound, the residual activity in assay [7] amounted to 108%; in [8], 101%; in assay [9] it was 93%; in assay [10], 118%.

The values above are taken from ChEMBL document CHEMBL2218924, “A broad activity screen in support of a chemogenomic map for kinase signalling research and drug discovery” (Biochem J, 2013).
